From PubChem BioAssay (Tox21)
Results filed as inconclusive are left out. Entries that show only a call come without a potency. Calls of active or inactive are those of the source. Unless noted, calls follow the shape of the dose curve; as a rule, active = well fitted curve in the direction sought with a large enough effect in the repeat runs; inconclusive = weak or mixed curves; inactive = no such curve, though single readings can be large; an effect the other way counts as inactive or inconclusive.

Experiments:
[1] = qHTS assay to identify small molecule antagonists of the peroxisome proliferator-activated receptor delta (PPARd) signaling pathway - cell viability counter screen (AID 743213); also: nearly all actives have a fitted effect of over 50% in size; also: potency is read from the fitted curve at half-maximal effect
In short: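 In this counter screen, HEK293H cells carrying a UAS-beta-lactamase reporter are co-treated with test compounds and 300 nM L165041 (final) for 17 h at 37 C; cell viability is quantified by CellTiter-Glo luminescence.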

[2] = target: Peroxisome proliferator-activated receptor delta (Homo sapiens) (UniProt Q03181); assay: qHTS assay to identify small molecule antagonists of the peroxisome proliferator-activated receptor delta (PPARd) signaling pathway (AID 743215; active = well fitted inhibition curve with a large enough effect in the signal ratio in the repeat runs, not every such curve was filed as active; the % refers to the signal ratio;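 also: cells stimulated with agonist L165041 at 300 nM final during compound exposure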; also: potency is read from the fitted curve at half-maximal effect)
In short: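 Agonist L165041 (300 nM final) added with compound to PPARd-bla HEK293H UAS-bla reporter cells; 17 h incubation at 37 C. Read-out: LiveBLAzer FRET substrate, 2 h at room temperature, fluorescence intensity.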

[3] = qHTS assay to identify small molecule agonists of the farnesoid-X-receptor (FXR) signaling pathway - cell viability counter screen (AID 743218); also: nearly all actives have a fitted effect of over 45% in size; also: potency is read from the fitted curve at half-maximal effect
In short: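 Viability counter screen in the same wells: CellTiter-Glo luminescence, 30 min room-temperature incubation, measured after the beta-lactamase read. Cells were GeneBLAzer FXR-UAS-bla HEK 293T, compound-treated 16 h at 37C.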

[4] = target: Vitamin D3 receptor (Homo sapiens) (UniProt P11473); assay: qHTS assay to identify small molecule antagonists of the vitamin D receptor (VDR) signaling pathway (AID 743223; active = well fitted inhibition curve with a large enough effect in the signal ratio in the repeat runs, not every such curve was filed as active; the % refers to the signal ratio; also: potency is read from the fitted curve at half-maximal effect)
In short: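 Agonist 1alpha,25-dihydroxyvitamin D3 (3 nM in well) was added with each compound to VDR-bla cells preincubated 4 h. Cells stood 16 h at 37C, then FRET substrate 2 h at room temperature; fluorescence intensity recorded.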

[5] = qHTS assay to identify small molecule agonists of the vitamin D receptor (VDR) signaling pathway - cell viability counter screen (AID 743224); also: nearly all actives have a fitted effect of over 50% in size; also: potency is read from the fitted curve at half-maximal effect
In short: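 Counter screen run in the same wells as the VDR-bla reporter assay: CellTiter-Glo luminescence, 30 min at room temperature, after 16 h compound treatment at 37C of cells pre-plated for 4 h.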

[6] = qHTS assay to identify small molecule antagonists of the retinoid-related orphan receptor gamma (ROR-gamma) signaling pathway - cell viability counter screen (AID 1159520); also: nearly all actives have a fitted effect of over 50% in size; also: potency is read from the fitted curve at half-maximal effect
In short: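 Tet-on ROR gamma CHO cells (1,000/well) were plated 4 hr, given compounds in DMSO for 2 hr at 37 C, then induced with 1 uM final doxycycline for 16 hr. Viability was read as ATP by CellTiter-Glo luminescence after 30 min.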

[7] = target: Nuclear receptor ROR-gamma (Homo sapiens) (UniProt P51449); assay: qHTS assay to identify small molecule antagonists of the retinoid-related orphan receptor gamma (ROR-gamma) signaling pathway (AID 1159521; also: nearly all actives have a fitted effect of over 50% in size; also: potency is read from the fitted curve at half-maximal effect)
In short: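 CHO cells expressing RORγ under a TET-on promoter, luciferase under RORE control. Dox 1 uM final, 16 h; compounds added 2 h prior. Luminescence decrease measured.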

[8] = qHTS assay to identify small molecule agonists of the RXR signaling pathway - cell viability counter screen (AID 1159529); also: nearly all actives have a fitted effect of over 50% in size; also: potency is read from the fitted curve at half-maximal effect
In short: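 Same-well viability check after the LiveBLAzer FRET read: CellTiter-Glo added, luminescence measured after 30 min at room temperature. Reporter HEK 293T cells had been treated with compounds for 16 hr following a 5 hr preincubation.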

[9] = qHTS assay to identify small molecule antagonists of the retinoid acid receptor (RAR) signaling pathway - cell viability counter screen (AID 1159551); also: nearly all actives have a fitted effect of over 35% in size; also: potency is read from the fitted curve at half-maximal effect
In short: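 Cytotoxicity counter screen: ATP content quantified by CellTiter-Glo luminescence in C3RL4 cells treated 6 hr at 37 C with compound and retinol (1 uM final). Cells plated at 1,000/well and cultured overnight before dosing.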

[10] = qHTS assay to identify small molecule antagonists of the retinoic acid receptor (RAR) signaling pathway (AID 1159552; also: nearly all actives have a fitted effect of over 50% in size; also: potency is read from the fitted curve at half-maximal effect)
In short: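 Readout: luciferase luminescence, 30 min post-reagent at RT. Setup: C3RL4 RARE reporter cells, compounds plus retinol 1 uM final, 6 hr incubation at 37 C and 5% CO2.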

[11] = target: Bile acid receptor (Homo sapiens) (UniProt Q96RI1); assay: qHTS assay to identify small molecule antagonists of the farnesoid-X-receptor (FXR) signaling pathway (AID 743217; active = well fitted inhibition curve with a large enough effect in the signal ratio in the repeat runs, not every such curve was filed as active; the % refers to the signal ratio)
In short: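 Antagonist mode: chenodeoxycholic acid at 50 uM final stimulates a UAS-driven beta-lactamase reporter in HEK 293T FXR-bla cells during 16 h, 37C compound exposure. Read-out is FRET substrate fluorescence after 2 h at room temperature.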

[12] = target: Bile acid receptor (Homo sapiens) (UniProt Q96RI1); assay: qHTS assay to identify small molecule agonists of the farnesoid-X-receptor (FXR) signaling pathway (AID 743220; active = well fitted activation curve with a large enough effect in the signal ratio in the repeat runs, not every such curve was filed as active; the % refers to the signal ratio)
In short: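 FXR-UAS-bla HEK 293T cells carrying a UAS-driven beta-lactamase reporter were plated for 5 h at 37C/5% CO2, then exposed to DMSO-dissolved Tox21 10K compounds for 16 h at 37C. A LiveBLAzer B/G FRET substrate was loaded for 2 h at room temperature before fluorescence reading.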

[13] = qHTS assay to identify small molecule antagonists of the farnesoid-X-receptor (FXR) signaling pathway - cell viability counter screen (AID 743221; active = well fitted cell-killing curve with a large enough effect in the repeat runs, not every such curve was filed as active; also: nearly all actives have a fitted effect of over 50% in size)
In short: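 In GeneBLAzer FXR-UAS-bla HEK 293T cells stimulated with 50 uM chenodeoxycholic acid (final), compounds acted for 16 h at 37 C. Viability was assessed afterwards by CellTiter-Glo luminescence.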

[14] = target: Vitamin D3 receptor (Homo sapiens) (UniProt P11473); assay: qHTS assay to identify small molecule agonists of the vitamin D receptor (VDR) signaling pathway (AID 743222; calls by dose curve)
In short: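 Agonist mode, beta-lactamase reporter: fluorescence from LiveBLAzer B/G FRET substrate (2 h, room temperature) read after 16 h compound treatment at 37 C of VDR-bla cells, which were pre-incubated 4 h after seeding.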

[15] = qHTS assay to identify small molecule agonists of the AP-1 signaling pathway - cell viability counter screen (AID 1159525; calls by dose curve; also: nearly all actives have a fitted effect of over 55% in size; also: potency is read from the fitted curve at half-maximal effect)
In short: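 Each titration point was normalised to DMSO and tetra n-octyl ammonium bromide controls. The read was Cell Titer Glo luminescence after 30 min at RT, following 5 h compound exposure of ME-180 AP-1-bla cells at 37 °C.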

[16] = qHTS assay to identify small molecule antagonists of the vitamin D receptor (VDR) signaling pathway - cell viability counter screen (AID 743225); also: nearly all actives have a fitted effect of over 50% in size; also: potency is read from the fitted curve at half-maximal effect
In short: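 Luminescent cell viability (CellTiter-Glo) in VDR-bla HEK 293T cells after 16 h compound exposure at 37C in the presence of 3 nM final 1-alpha,25-dihydroxy vitamin D3.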

[17] = qHTS assay to identify small molecule antagonists of the estrogen related receptor (ERR) signaling pathway - cell viability counter screen (AID 1224818);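 also: series mostly up to about 46 µM; viability measured after 17.5 h of compound exposure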
In short: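 Cytotoxicity counter screen: fluorescence from CellTiter-Fluor, added after 17.5 h compound exposure at 37 C and read 30 min later. ERR cell line seeded at 2,000 cells/well, preincubated 6 h before dosing.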

Vitamin D3 receptor (Homo sapiens), sequence (P11473 whole entry, looked up): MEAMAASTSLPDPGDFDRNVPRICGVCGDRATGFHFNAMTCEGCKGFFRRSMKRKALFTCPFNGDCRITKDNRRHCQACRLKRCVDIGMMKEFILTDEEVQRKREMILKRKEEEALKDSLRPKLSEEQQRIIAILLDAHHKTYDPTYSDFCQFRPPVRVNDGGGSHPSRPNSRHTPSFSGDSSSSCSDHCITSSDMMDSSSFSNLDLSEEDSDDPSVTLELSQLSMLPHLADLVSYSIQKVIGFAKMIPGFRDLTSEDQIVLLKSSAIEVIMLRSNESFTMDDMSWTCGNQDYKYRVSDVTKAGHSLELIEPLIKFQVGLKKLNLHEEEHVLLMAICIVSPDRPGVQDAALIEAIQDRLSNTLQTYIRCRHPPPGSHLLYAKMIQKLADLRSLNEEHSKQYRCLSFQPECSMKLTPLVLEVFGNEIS
Peroxisome proliferator-activated receptor delta (Homo sapiens), sequence (Q03181 whole entry, looked up): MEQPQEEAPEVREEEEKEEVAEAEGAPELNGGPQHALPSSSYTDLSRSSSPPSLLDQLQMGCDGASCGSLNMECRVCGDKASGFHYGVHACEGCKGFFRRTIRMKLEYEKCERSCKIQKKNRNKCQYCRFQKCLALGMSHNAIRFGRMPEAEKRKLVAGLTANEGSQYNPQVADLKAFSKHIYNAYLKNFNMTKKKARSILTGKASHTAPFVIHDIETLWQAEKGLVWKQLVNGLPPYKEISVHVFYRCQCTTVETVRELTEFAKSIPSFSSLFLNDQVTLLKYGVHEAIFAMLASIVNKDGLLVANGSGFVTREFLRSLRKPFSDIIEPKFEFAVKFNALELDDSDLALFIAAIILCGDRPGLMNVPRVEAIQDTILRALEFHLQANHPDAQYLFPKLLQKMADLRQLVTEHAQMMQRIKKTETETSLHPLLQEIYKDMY
Bile acid receptor (Homo sapiens), sequence (Q96RI1 whole entry, looked up): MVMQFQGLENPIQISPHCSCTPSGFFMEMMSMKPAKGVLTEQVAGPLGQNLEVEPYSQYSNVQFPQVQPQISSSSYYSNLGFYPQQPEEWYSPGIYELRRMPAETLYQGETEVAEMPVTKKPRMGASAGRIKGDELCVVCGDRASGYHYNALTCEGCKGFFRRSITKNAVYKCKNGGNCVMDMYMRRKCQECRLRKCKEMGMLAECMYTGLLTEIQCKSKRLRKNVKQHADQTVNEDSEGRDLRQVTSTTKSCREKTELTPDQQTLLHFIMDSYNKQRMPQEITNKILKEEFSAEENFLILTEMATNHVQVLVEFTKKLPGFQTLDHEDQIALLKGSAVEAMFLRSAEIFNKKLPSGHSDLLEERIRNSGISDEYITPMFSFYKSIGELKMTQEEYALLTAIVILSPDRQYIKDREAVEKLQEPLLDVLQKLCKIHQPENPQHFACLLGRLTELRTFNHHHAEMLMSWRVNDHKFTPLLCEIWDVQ

| Structure (SMILES) | Potency [1] | Potency [2] | Potency [3] | Potency [4] | Potency [5] | Potency [6] | Potency [7] | Potency [8] | Potency [9] | Potency [10] | Potency [11] | outcome [12] | Potency [13] | outcome [14] | Potency [15] | Potency [16] | Potency [17] |
| --- | --- | --- | --- | --- | --- | --- | --- | --- | --- | --- | --- | --- | --- | --- | --- | --- | --- |
| CCCCCCCCCC[N+](C)(CCCCCCCCCC)CCC[Si](OC)(OC)OC | 9.77 µM (active) | inactive | 8.71 µM (active) | inactive | 6.92 µM (active) | 24.3 µM (active) | 21.7 µM (active) | 21.9 µM (active) | 30.6 µM (active) | 61.1 µM (active) |  |  |  |  |  |  |  |
| CC(O)(c1ccc(Cl)cc1)c1ccc(Cl)cc1 | inactive | inactive | inactive |  |  | inactive | inactive | 38.9 µM (active) |  | 61.1 µM (active) | inactive | inactive | inactive | inactive | 54.9 µM (active) |  |  |
| C=C1C(CCl)(CCl)C2(Cl)C(Cl)C(Cl)C1(Cl)C2(Cl)Cl (centres undefined) |  |  | 48.4 µM (active) |  | 21.6 µM (active) | 60.4 µM (active) | 48 µM (active) | 24.3 µM (active) | inactive |  |  |  |  |  | 43.1 µM (active) | 48.4 µM (active) |  |
| CCN(CC)c1ccc(N=Nc2ccccc2)cc1 |  |  |  |  |  | inactive | inactive | 19.5 µM (active) |  | inactive |  |  |  |  | inactive |  |  |
| O=C(Nc1ccccc1)c1cc(Cl)ccc1O |  |  | 38.9 µM (active) |  | 12.3 µM (active) | 24.3 µM (active) | 12.2 µM (active) |  |  | inactive |  | inactive |  | inactive | inactive | 12.3 µM (active) |  |
| O=C1CCC/C=C\CCCCCCCCCC1 |  |  | inactive | inactive |  | inactive | inactive |  | inactive | inactive | inactive | inactive | inactive | inactive | inactive | inactive |  |
| CC(=O)[C@]1(O)Cc2c(O)c3c(c(O)c2[C@@H](O[C@H]2C[C@H](N)[C@H](O)[C@H](C)O2)C1)C(=O)c1ccccc1C3=O | inactive | 3.76 µM (active) |  | 1.9 µM (active) | inactive | 26.6 µM (active) | inactive | inactive |  | 0.298 µM (active) |  |  | inactive | inactive | inactive | inactive | inactive |
